About 1,500 (3.8%) of roughly 39,000 compounds were called active. This excerpt belongs to a sample that is enriched for actives.
Each compound was assayed on HSkMC (human skeletal muscle cells) (assay: cytotoxicity call (relative viability < 0.9)). Details: 10 µM.

| Compound | cytotoxicity call |
| --- | --- |
| Cc1cc(C)c(-c2ccc(NC(=O)[C@H](Cc3ccc(C(=O)NCCS(=O)(=O)O)cc3)c3ccc(-c4ccc(C(C)(C)C)cc4)cc3)cc2)c(C)c1 | active |
| C[C@@H]1CN([C@H](C)CO)C(=O)c2cccc(NC(=O)Nc3ccc(C(F)(F)F)cc3)c2O[C@@H]1CN(C)Cc1ccc2c(c1)OCO2 | inactive |
| C[C@@H]1CCCCO[C@@H](CN(C)Cc2ccc(Cl)c(Cl)c2)[C@H](C)CN([C@@H](C)CO)C(=O)c2cc(NC(=O)Nc3ccc4c(c3)OCO4)ccc2O1 | inactive |
| COc1ccc(S(=O)(=O)Nc2ccc3c(c2)C(=O)N([C@H](C)CO)C[C@H](C)[C@H](CN(C)C(=O)Nc2ccccc2)OCCCC[C@H](C)O3)cc1 | inactive |
| Cc1noc(C)c1NC(=O)Nc1ccc2c(c1)C(=O)N([C@H](C)CO)C[C@H](C)[C@H](CN(C)Cc1ccc(C(F)(F)F)cc1)OCCCC[C@H](C)O2 | inactive |
| C[C@H]1CN([C@@H](C)CO)C(=O)c2cc(NC(=O)Nc3ccccc3)ccc2O[C@@H]1CN(C)Cc1ccc(Oc2ccccc2)cc1 | inactive |
| COc1ccc(CN(C)C[C@@H]2OCCCC[C@H](C)Oc3ccc(NS(=O)(=O)c4ccc(F)cc4)cc3C(=O)N([C@@H](C)CO)C[C@@H]2C)cc1 | inactive |
| CCS(=O)(=O)Nc1ccc2c(c1)C(=O)N(C)[C@@H]1CC[C@H](CC(=O)N[C@H]3CCN(Cc4ccccc4)C3)O[C@H]1CO2 | inactive |
| C[C@H](CO)N1C[C@H](C)[C@H](CN(C)Cc2ccc(C(F)(F)F)cc2)Oc2ccc(NS(=O)(=O)c3ccc(Cl)cc3)cc2CC1=O | active |
| C[C@H](CO)N1C[C@H](C)[C@@H](CN(C)Cc2ccc(C(F)(F)F)cc2)Oc2c(NC(=O)Nc3ccc(C(F)(F)F)cc3)cccc2C1=O | inactive |
| C[C@H](CO)N1C[C@H](C)[C@@H](CN(C)Cc2ccc(Cl)c(Cl)c2)OCCCC[C@H](C)Oc2ccc(NC(=O)CCC(F)(F)F)cc2C1=O | inactive |
| C[C@@H]1CCCCO[C@@H](CN(C)C(=O)Nc2cccc3ccccc23)[C@@H](C)CN([C@@H](C)CO)C(=O)c2cc(NS(=O)(=O)c3ccc(Cl)cc3)ccc2O1 | inactive |
| Cc1ccc(S(=O)(=O)Nc2ccc3c(c2)C(=O)N([C@@H](C)CO)C[C@H](C)[C@H](CN(C)Cc2ccccc2)OCCCC[C@@H](C)O3)cc1 | inactive |
| CCC(C)C1OC2(CCC1C)CC1CC(CC=C(C)C(OC3CC(OC)C(OC4CC(OC)C(O)C(C)O4)C(C)O3)C(C)C=CC=C3COC4C(O)C(C)=CC(C(=O)O1)C34O)O2 (stereo unspecified) | inactive |
| Cc1ccc(S(=O)(=O)Nc2ccc3c(c2)C(=O)N([C@H](C)CO)C[C@H](C)[C@H](CN(C)C(=O)Nc2ccc(F)cc2)OCCCC[C@H](C)O3)cc1 | inactive |
| O=C(NCc1nc2ccccc2[nH]1)C1=C[C@@H](c2ccc(Br)cc2)C[C@@H](OCc2ccc(CO)cc2)O1 | inactive |
| COC(=O)[C@H]1c2cc3c(c(O)c2[C@@H](O[C@@H]2O[C@H](C)[C@H](OC)[C@](C)(OC)[C@@H]2OC)C[C@@]1(C)O)C(=O)c1c(O)cc2c(c1C3=O)O[C@H]1O[C@@]2(C)[C@@H](O)[C@H](N(C)C)[C@@H]1O | inactive |
| C[C@@H]1CCCCO[C@H](CN(C)Cc2ccc(Cl)c(Cl)c2)[C@@H](C)CN([C@@H](C)CO)C(=O)c2cc(NC(=O)Nc3ccc4c(c3)OCO4)ccc2O1 | inactive |
| C[C@@H]1CN([C@@H](C)CO)C(=O)c2cccc(NC(=O)c3cnccn3)c2O[C@H]1CN(C)S(=O)(=O)c1ccc(Cl)cc1 | inactive |
| C[C@H]1CCCCO[C@@H](CN(C)C(=O)Nc2cccc3ccccc23)[C@@H](C)CN([C@@H](C)CO)C(=O)c2cc(NS(=O)(=O)c3cn(C)cn3)ccc2O1 | active |
| C[C@H](CO)N1C[C@H](C)[C@H](CN(C)Cc2ccc(Oc3ccccc3)cc2)Oc2ccc(NC(=O)NC3CCCCC3)cc2C1=O | inactive |
| C[C@@H]1CN([C@@H](C)CO)C(=O)c2cc(NC(=O)Cn3cnnn3)ccc2O[C@@H]1CN(C)Cc1ccccc1 | inactive |

| Compound | cytotoxicity call |
| --- | --- |
| C[C@@H]1CCCCO[C@H](CN(C)Cc2ccc(C(F)(F)F)cc2)[C@@H](C)CN([C@H](C)CO)C(=O)c2cc(NC(=O)Nc3ccc(C(F)(F)F)cc3)ccc2O1 | inactive |
| C[C@H](CO)N1C[C@H](C)[C@@H](CN(C)Cc2ccc(-c3ccccc3)cc2)Oc2ccc(NC(=O)Nc3cccc4ccccc34)cc2CC1=O | inactive |
| COc1ccc(S(=O)(=O)Nc2ccc3c(c2)C(=O)N([C@H](C)CO)C[C@H](C)[C@H](CN(C)C(=O)NC2CCCCC2)OCCCC[C@H](C)O3)cc1 | inactive |
| C[C@H](CO)N1C[C@H](C)[C@@H](CN(C)Cc2ccccc2)OCc2ccccc2-c2c(n(C)c3ccccc23)C1=O | inactive |
| CN1C(=O)c2cc(NC(=O)C3CCCC3)ccc2OC[C@H]2O[C@@H](CC(=O)NCCc3ccncc3)CC[C@@H]21 | inactive |
| C[C@@H]1CCCCO[C@H](CN(C)C(=O)Nc2ccc(C(F)(F)F)cc2)[C@H](C)CN([C@H](C)CO)C(=O)c2cc(NS(=O)(=O)c3ccccc3)ccc2O1 | inactive |
| Cc1c(-c2c(-c3ccc(F)o3)sc3ncnc(O[C@H](Cc4ccccc4OCc4ccnn4CC(F)(F)F)C(=O)O)c23)ccc(OCCN2CCN(C)CC2)c1Cl | active |
| C[C@H](CO)N1C[C@H](C)[C@H](CN(C)S(=O)(=O)c2cccs2)Oc2ncc(C#CC(C)(C)O)cc2C1=O | inactive |
| C[C@@H]1CCCCO[C@H](CN(C)C(=O)C2CCCCC2)[C@H](C)CN([C@H](C)CO)C(=O)c2cc(NS(=O)(=O)c3ccc(Cl)cc3)ccc2O1 | inactive |
| O=C(C[C@@H]1CC[C@@H]2NC[C@@H](O)COC[C@H]2O1)NCCN1CCCC1 | inactive |
| C=CC(C)(C)c1[nH]c2ccccc2c1C1=C(O)C(=O)C(c2c[nH]c3c(CC=C(C)C)cccc23)=C(O)C1=O | active |
| CCS(=O)(=O)Nc1ccc2c(c1)C(=O)N(C)[C@H]1CC[C@@H](CC(=O)NCCCN3CCOCC3)O[C@H]1CO2 | inactive |
| CCNC(=O)[C@@H]1CCCN1C(=O)[C@H](CCCNC(=N)N)NC(=O)[C@H](CC(C)C)NC(=O)[C@@H](CC(C)C)NC(=O)[C@H](Cc1ccc(O)cc1)NC(=O)[C@H](CO)NC(=O)[C@H](Cc1c[nH]c2ccccc12)NC(=O)[C@H](Cc1cnc[nH]1)NC(=O)[C@@H]1CCC(=O)N1 | inactive |
| C[C@@H]1CN([C@H](C)CO)C(=O)c2cc(NC(=O)Nc3ccc(C(F)(F)F)cc3)ccc2O[C@@H](C)CCCCO[C@@H]1CN(C)C(=O)NC1CCCCC1 | inactive |
| Cc1ccc(S(=O)(=O)Nc2ccc3c(c2)C(=O)N([C@H](C)CO)C[C@@H](C)[C@H](CN(C)Cc2ccccc2)OCCCC[C@@H](C)O3)cc1 | inactive |
| Cc1noc(C)c1NC(=O)Nc1cccc2c1O[C@H](CN(C)S(C)(=O)=O)[C@@H](C)CN([C@H](C)CO)C2=O | inactive |
| C[C@H](CO)N1C[C@H](C)[C@H](CN(C)Cc2ccc(Cl)c(Cl)c2)OCCCC[C@H](C)Oc2ccc(NS(=O)(=O)c3ccc(F)cc3)cc2C1=O | active |
| O=C1OC(c2cc(I)c(O)c(I)c2)(c2cc(I)c(O)c(I)c2)c2ccccc21 | inactive |
| Cc1noc(C)c1NC(=O)Nc1ccc2c(c1)CC(=O)N([C@H](C)CO)C[C@H](C)[C@H](CN(C)C(=O)NC(C)C)O2 | inactive |
| C[C@@H]1CCCCO[C@H](CN(C)C(=O)Nc2ccc(F)cc2)[C@@H](C)CN([C@H](C)CO)C(=O)c2cc(NC(=O)Nc3ccc4c(c3)OCO4)ccc2O1 | inactive |
| C[C@H](CO)N1C[C@H](C)[C@@H](CN(C)Cc2ccc(Oc3ccccc3)cc2)Oc2ccc(NC(=O)Nc3ccccc3)cc2C1=O | inactive |
| C[C@@H]1CCCCO[C@H](CN(C)S(C)(=O)=O)[C@H](C)CN([C@@H](C)CO)C(=O)c2cc(NS(=O)(=O)c3cn(C)cn3)ccc2O1 | inactive |

| Compound | cytotoxicity call |
| --- | --- |
| C[C@@H]1CCCCO[C@@H](CN(C)C(=O)Nc2ccccc2)[C@H](C)CN([C@@H](C)CO)C(=O)c2cc(NC(=O)Nc3cccc4ccccc34)ccc2O1 | inactive |
| O=C(CN1CCOCC1)NCC[C@@H]1CC[C@H](NS(=O)(=O)c2ccc(Cl)cc2)[C@@H](CO)O1 | inactive |
| C=CCC[C@@H](Cc1ccc(F)cc1)C(=O)OC[C@H](Cc1c[nH]c2ccccc12)NC(=O)[C@@H](CC=C)CC(=O)N(CCO)Cc1ccccc1 | inactive |
| COc1ccc(NC(=O)N(C)C[C@@H]2OCc3ccccc3-c3c(n(C)c4ccccc34)C(=O)N([C@H](C)CO)C[C@H]2C)cc1 | inactive |
| C[C@@H]1CN([C@@H](C)CO)C(=O)c2cc(C#CC3(O)CCCC3)cnc2O[C@@H]1CN(C)C(=O)C1CCOCC1 | inactive |
| C[C@@H]1CCCCO[C@@H](CN(C)Cc2ccc(C(F)(F)F)cc2)[C@@H](C)CN([C@@H](C)CO)C(=O)c2cc(NC(=O)Nc3ccccc3)ccc2O1 | inactive |
| O=C(Nc1ccc(C(F)(F)F)cc1)Nc1ccc2c(c1)[C@H]1C[C@H](CC(=O)N3CCc4ccccc4C3)O[C@H](CO)[C@H]1O2 | active |
| C[C@@H]1CN([C@@H](C)CO)C(=O)c2cc(NS(=O)(=O)c3ccc(Cl)cc3)ccc2O[C@@H](C)CCCCO[C@@H]1CN(C)C(=O)Nc1ccc(C(F)(F)F)cc1 | inactive |
| NNC(=O)CCc1ccccc1 | inactive |
| CCN1C(=O)CS/C1=N\N1CCOCC1 | inactive |
| Cc1ccc(S(N)(=O)=O)cc1 | inactive |
| C[C@@H]1CN([C@H](C)CO)C(=O)c2cc(NS(=O)(=O)c3ccc(Cl)cc3)ccc2O[C@@H]1CN(C)Cc1ccc(C(F)(F)F)cc1 | active |
| C[C@@H]1CN([C@H](C)CO)C(=O)c2cccc(NC(=O)Nc3ccc(C(F)(F)F)cc3)c2O[C@H]1CN(C)Cc1ccc2c(c1)OCO2 | inactive |
| C[C@@H]1CN([C@@H](C)CO)C(=O)Cc2cc(NC(=O)CCCN(C)C)ccc2O[C@H]1CN(C)S(=O)(=O)c1ccccc1 | inactive |
| O=C(C[C@H]1C[C@H]2c3cc(NC(=O)Nc4ccccc4F)ccc3O[C@H]2[C@H](CO)O1)NCc1ccc(Oc2ccccc2)cc1 | inactive |
| C[C@@H]1CN([C@@H](C)CO)C(=O)Cc2cc(NS(C)(=O)=O)ccc2O[C@H]1CN(C)S(=O)(=O)c1cccs1 | inactive |
| C[C@H]1CN([C@@H](C)CO)C(=O)c2ccccc2-c2ccccc2CO[C@H]1CN(C)Cc1ccc(Oc2ccccc2)cc1 | inactive |
| COc1ccc(NC(=O)Nc2ccc3c(c2)C(=O)N([C@H](C)CO)C[C@H](C)[C@H](CN(C)C(=O)Nc2ccc(C(F)(F)F)cc2)OCCCC[C@H](C)O3)cc1 | inactive |
| C[C@@H]1CN([C@H](C)CO)C(=O)c2cccc(NS(=O)(=O)c3ccc(Cl)cc3)c2O[C@H]1CN(C)C(=O)Nc1ccc(C(F)(F)F)cc1 | inactive |
| COC(=O)C1=C(C)NC(C)=C(C(=O)OC(C)(C)CN(C)CCC(c2ccccc2)c2ccccc2)[C@@H]1c1cccc([N+](=O)[O-])c1 | active |
| C[C@@H]1CN([C@H](C)CO)C(=O)c2c(c3ccccc3n2C)-c2ccccc2CO[C@H]1CN(C)S(=O)(=O)c1ccc(C(F)(F)F)cc1 | active |
| Cc1ccc(S(=O)(=O)N(C)C[C@H]2Oc3c(NC(=O)Nc4ccc(C(F)(F)F)cc4)cccc3C(=O)N([C@@H](C)CO)C[C@H]2C)cc1 | active |

Source: the antibiotic and cytotoxicity screens of Wong et al. (2023)
